Assay results as given in PubChem BioAssay.

Assay: changes in parasitized red cell lysis, either direction – P. falciparum Indochina, OD700, 3 h, PSAC antagonist project, primary screen (AID 1156)
Conditions: P. falciparum-infected erythrocytes, osmotic lysis, higher = more signal, called active from +8 up or from −8 down

z-score, inactive:
[N-]=[N+]=Nc1ccccc1C[C@@]1(C(=O)NCC(O)CO)N=C(c2ccc(OCCCO)cc2)O[C@@H]1c1ccccc1 (stereo not given in full) 2.05
C=C(CCCC)/C(=C/C[C@H](OC(=O)c1ccncc1)c1cccc(OCCO)c1)c1cnc2ccccc2c1 1.5
COCCOC(=O)N1C(=O)[C@@]2(c3cc(C#Cc4ccc(OC)cc4)ccc31)[C@H](c1ccc(OCCO)cc1)N1[C@H](c3ccccc3)[C@H](c3ccccc3)OC(=O)[C@H]1[C@@H]2C(=O)NC[C@H](O)c1ccccc1 0.0276
CCOC(=O)C1=CC[C@@H](c2ccc(OC)cc2)N(S(=O)(=O)c2ccc(C)cc2)[C@H]1c1ccc(C)cc1 -0.715
COCCOC(=O)N1C(=O)[C@@]2(c3cc(C#CCCO)ccc31)[C@H](c1ccc(OCCO)cc1)N1[C@H](c3ccccc3)[C@H](c3ccccc3)OC(=O)[C@H]1[C@@H]2C(=O)N1CCCCCCC1 -0.564
COC(=O)[C@@]1(Cc2ccc(F)cc2)[C@H]2c3cc(C(=O)N4CCCC4)n(Cc4cc(F)cc5c4OCOC5)c3C[C@H]2CN1C(=O)c1ccccc1 3.36
C=C(CCCC)/C(=C/C[C@H](OC(=O)c1ccncc1)c1ccc(OCCO)cc1)c1cnc2ccccc2c1 1.98
C=CCOC(=O)[C@@H]1[C@H]2C(=O)O[C@H](c3ccccc3)[C@H](c3ccccc3)N2[C@H](c2ccc(OCCOC(=O)[C@H]3C[C@H]4C(=O)N5CCC[C@H]5C(=O)N4[C@H]3c3cccc(OCCO)c3)cc2)[C@@]12C(=O)Nc1ccc(I)cc12 -0.341
COc1ccc([Si](C)(C)[C@H]2[C@H](CC(=O)N3Cc4ccccc4C[C@H]3CO)O[C@@]3(C(=O)N(C)c4c(Br)cc(C)cc43)[C@@H]2C)cc1 1.31
CCCC[C@H]1OB(O)C[C@H]2C1=C(COc1ccccc1)C[C@H]1C(=O)C=CC(=O)[C@H]12 0.129
COCCOC(=O)N1C(=O)[C@@]2(c3cc(C#CCC(C(=O)OC)C(=O)OC)ccc31)[C@H](C(=O)Nc1nc3ccccc3s1)[C@H]1C(=O)O[C@H](c3ccccc3)[C@H](c3ccccc3)N1[C@@H]2c1ccc(O)cc1 -0.0813
COC(=O)[C@@]1(Cc2ccc(OC)cc2)[C@H]2c3cc(C(=O)N4CCCC4)n(Cc4ccc(Cl)c(C(F)(F)F)c4)c3C[C@H]2CN1C(=O)c1ccccc1 -0.397
Cc1ccc(F)cc1S(=O)(=O)N[C@H]1CCN(Cc2ccc(OC(C)C)cc2)C1 0.183
COCCOC(=O)N1C(=O)[C@@]2(c3cc(C#CCNC(N)=O)ccc31)[C@H](C(=O)Nc1nc3ccccc3s1)[C@H]1C(=O)O[C@H](c3ccccc3)[C@H](c3ccccc3)N1[C@@H]2c1ccccc1OCCO 0.483
CCCCC(O)C1C=CC2C(=O)N(c3ccccc3)C(=O)C2N1Nc1ccc([N+](=O)[O-])cc1 (stereo not given) 0.371
CCCN1C(=O)[C@@]2(c3ccc([N+](=O)[O-])cc3)CC(=O)N(CC34CC5CC(CC(C5)C3)C4)[C@@H]2c2ccc(CO)cc21 0.519
O=C1C=C(c2ccccc2)C(=O)C2=C1CC([C@H]1Oc3ccccc3S(=O)(=O)N3CCC[C@@H]13)=CC2 -0.299
O=C1[C@H]2C=C(I)[C@H](C[C@@H]2OCCCCCCO)[C@@]12CO2 0.487
N#Cc1ccc(-c2cccc(=O)o2)cc1 -0.598
N#Cc1ccc(NN2C(C(O)C3CC=CCC3)C=CC3C(=O)N(c4ccccc4)C(=O)C32)cc1 (stereo not given) 0.889
COC(=O)C(CC#Cc1ccc2c(c1)[C@]1(C(=O)N2)[C@H](c2ccc(OCCO)cc2)N2[C@H](c3ccccc3)[C@H](c3ccccc3)OC(=O)[C@H]2[C@@H]1C(=O)N1CCCCCCC1)C(=O)OC 0.309
COCCOC(=O)N1C(=O)[C@@]2(c3ccccc31)[C@H](c1ccc(O)cc1)N1[C@H](c3ccccc3)[C@H](c3ccccc3)OC(=O)[C@H]1[C@@H]2C(=O)N1CCCCCCC1 -0.363
COc1ccc(C(O)C2C=CC3C(=O)N(c4ccccc4)C(=O)C3N2Nc2ccc([N+](=O)[O-])cc2)c2ccccc12 (stereo not given) 0.722
O=C1c2ccccc2[C@@]2(Cc3ccccc3N(Cc3ccccc3)C2=O)[C@H](c2ccc(CO)cc2)N1Cc1ccccc1Cl -0.113
O=C1[C@@H]2[C@@H](CC(COc3ccccc3)=C([C@H](O)CCc3ccccc3)[C@@H]2CO)C(=O)N1Cc1ccccc1 -0.602
COCCOC(=O)N1C(=O)[C@@]2(c3cc(C#CCC(C(=O)OC)C(=O)OC)ccc31)[C@H](C(N)=O)[C@H]1C(=O)O[C@H](c3ccccc3)[C@H](c3ccccc3)N1[C@@H]2c1ccc(O)cc1 3.28
CN(C)CCCNC(=O)[C@@]1(C)c2ccccc2C(=O)N(Cc2ccc(OC(F)(F)F)cc2)[C@H]1c1ccc(CO)cc1 2.79
CCCC=C(CCC)[C@@H](NC(=O)OCC(C)C)c1ccc(C(=O)OC)cc1 -1.07
COc1ccc(CCNC(=O)[C@@H]2c3ccccc3C(=O)N(Cc3ccccc3OC)[C@H]2c2ccc(CO)cc2)cc1 0.709
CCCC#C[Si](O[C@H](CC)c1cn(Cc2ccccc2)nn1)(C(C)C)C(C)C -0.929
[N-]=[N+]=NCc1ccccc1[C@@H]1OC(c2ccc(OCCCO)cc2)=N[C@]1(Cc1ccccc1N=[N+]=[N-])C(=O)O 3.2
CN(C)CCCNC(=O)[C@@H]1c2ccccc2C(=O)N(Cc2ccccc2C(F)(F)F)[C@H]1c1ccc(CO)cc1 1.21
C=CCNC(=O)[C@H]1[C@@H]2C(=O)O[C@@H](c3ccccc3)[C@@H](c3ccccc3)N2[C@@H](c2ccc(OCCO)cc2)[C@]12C(=O)Nc1ccccc12 -0.444
O=C1O[C@@H](c2ccccc2)[C@@H](c2ccccc2)N2[C@@H](c3ccccc3OCCO)[C@]3(C(=O)Nc4ccc(C#CCCO)cc43)[C@@H](C(=O)NC[C@H](O)c3ccccc3)[C@H]12 -1.33
C[C@]1(C(=O)O)c2ccccc2C(=O)N(Cc2cc(F)cc(C(F)(F)F)c2)[C@H]1c1ccc(CO)cc1 -0.992
